C diff HTS – C. difficile growth inhibitors, primary screen, HTS | Clostridium difficile clinical isolate growth, OD600, 24 h; active compounds read low | growth activity, negative = inhibition, % at 16 µg/mL (by protocol) | 86,000 compounds, 0.25% hits;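 active = mean growth activity at or below -80% and every replicate also at or below -80%; inconclusive = mean at or below -80% but some replicate above -80%; inactive = mean growth activity above -80%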;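 note: 0% = DMSO wells and -100% = levofloxacin 16 µg/mL wells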
T cruzi growth-1 – T. cruzi intracellular proliferation inhibitors, primary screen, cell-based, beta-gal Tulahuen parasites, NIH3T3 host, luminescence; inhibition, % at 8.34 µM; 77,000 compounds, 5.9% hits; T. cruzi beta-gal in NIH3T3, GalScreen luminescence, 90 h;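 active = mean inhibition above about 93%, with at least 55% of replicates each passing it, limit read from the data, passing the limit was not always enough; inconclusive = only one of those two conditions holds; inactive = neither condition holds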
Pf Dd2 growth – P. falciparum Dd2 growth inhibitors, primary screen, SYBR Green fluorescence, single dose replicates | 72 h; active compounds read low | activity change, % at 10 µM | 94,000 compounds, 2.3% hits; in the data active = activity change below about -80%; inconclusive = no clear call, values can overlap the other calls
T cruzi growth-2 – T. cruzi intracellular proliferation inhibitors, confirmation, cell-based, NIH3T3 host, beta-gal parasite, luminescence, cherry-pick. shares compounds with T cruzi growth-1. T. cruzi beta-gal in NIH3T3, GalScreen luminescence, 90 h. inhibition, % at 8.35 µM. 5,600 compounds, 72% hits. AID 651739, 2012;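 active = mean replicate inhibition above about 95% and at least 55% of replicates individually reaching it, limit read from the data; inconclusive = only one of the two criteria is met; inactive = neither criterion is met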
T cruzi growth-3 – inhibitors of intracellular T. cruzi replication, confirmation, NIH3T3 host cells, beta-gal parasites, cherry-pick, set 2 | shares compounds with T cruzi growth-1 | T. cruzi beta-gal in NIH3T3, GalScreen luminescence, 90 h | inhibition, % at 2.09 µM | 5,600 compounds, 21% hits | AID 651740, 2012;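 active = mean inhibition above about 95%, with at least 55% of replicates also reaching it, limit read from the data; inconclusive = meets just one of the two conditions; inactive = meets neither condition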;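 note: plate controls were neutral control median for no effect and positive control median for full effect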
3T3 cytotox – cytotoxicity in mouse NIH/3T3 fibroblasts, confirmation, cytotoxicity control for T. cruzi proliferation inhibitor project, cell-based, cherry-pick, single point | shares compounds with T cruzi growth-1 | NIH/3T3 viability, CellTiter-Glo ATP luminescence, 90 h | cytotoxicity (signal decrease), % at 8.35 µM | 5,600 compounds, 14% hits | AID 651742, 2012;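 active = mean signal decrease across replicates above about 35% based on untreated-well scatter, with enough replicates individually passing, limit read from the data; inconclusive = no rule stated though some were filed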;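 note: 0% = median of neutral control wells and 100% = median of positive control wells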
NIH3T3 tox 2 – NIH/3T3 fibroblast cytotoxicity, confirmation, cytotoxicity control, cell-based, cherry-pick, single point, set 2. NIH/3T3 viability, CellTiter-Glo ATP luminescence, 90 h. 5,600 compounds, 56% hits. AID 651744, 2012. inhibition, % at 24.9 µM. shares compounds with T cruzi growth-1;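 active = mean loss of cell viability signal at or above a set limit, and enough replicates individually reaching it; inconclusive = meets only the mean limit or only the replicate share; inactive = meets neither condition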;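 note: 0% = median of neutral control wells and 100% = median of positive control wells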
* = called active by the depositor; ? = inconclusive; nt = not tested or not shown; + = active, no number. This is a sample that favours compounds with a hit; in the whole collection about 6.8% have one here.

SMILES	C diff HTS	T cruzi growth-1	Pf Dd2 growth	T cruzi growth-2	T cruzi growth-3	3T3 cytotox	NIH3T3 tox 2
COC(=O)C[C@H]1CC[C@@H](NS(=O)(=O)c2ccc(OC)cc2)[C@H](CO)O1	nt	-73	17	nt	nt	nt	nt
CN(C)C(=O)c1cccc(-c2ccc([C@H]3[C@@H](CO)N4CCCCN(Cc5cccnc5)C[C@H]34)cc2)c1	-7	?	3	107*	88	2	-16
CCNC(=O)[C@@H]1[C@@H](CO)[C@@H]2Cn3c(cccc3=O)[C@@H]2N1CC1CCCCC1	nt	+	nt	-27	-24	-4	-8
C[C@@H]1CCCCO[C@H](CN(C)C(=O)Nc2ccc(C(F)(F)F)cc2)[C@H](C)CN([C@H](C)CO)C(=O)c2cc(NS(=O)(=O)c3ccc(Cl)cc3)ccc2O1	14	99*	-61	?	118*	27	18
COc1ccc2c3c(n(C)c2c1)[C@H](CO)N(C(=O)c1ccc(F)cc1)CC31CN(CC2CC2)C1	6	nt	-58	nt	nt	nt	nt
COCC#Cc1ccc2c(c1)O[C@@H](CN(C)Cc1ccncc1)[C@H](C)CN([C@@H](C)CO)S2(=O)=O	-1	?	-8	94	97*	2	65*
C[C@@H]1CN([C@H](C)CO)C(=O)c2cccc(NC(=O)c3nc4ccccc4s3)c2O[C@H]1CN(C)Cc1ccc(Cl)c(Cl)c1	2	94	-55	nt	nt	nt	nt
COc1ccccc1C#Cc1ccc2c(c1)O[C@H](CN(C)Cc1ccncc1)[C@H](C)CN([C@H](C)CO)S2(=O)=O	-2	112*	-64	104*	84	28	7
CN1C(=O)c2cc(NC(=O)c3cccc(C(F)(F)F)c3)ccc2OC[C@@H]2O[C@@H](CC(=O)NCCN3CCCC3)CC[C@H]21	-10	2	-15	nt	nt	nt	nt
COc1ccc2c3c(n(C)c2c1)[C@H](CO)N(Cc1ccccc1F)CC31CCN(C(C)=O)CC1	5	nt	-56	nt	nt	nt	nt
CC=Cc1ccc2n(c1=O)C[C@@H]1[C@@H](CO)[C@H](C(=O)N3CCc4ccccc4C3)N(C(=O)COC)[C@H]21 (mixture of isomers)	4	nt	23	nt	nt	nt	nt
COCCNC(=O)C[C@@H]1C[C@@H]2c3cc(NC(=O)Nc4ccc(OC)cc4)ccc3O[C@@H]2[C@H](CO)O1	-11	-2	-29	nt	nt	nt	nt
O=C(C1CCOCC1)N1CC[C@@H]2[C@H]1c1cc(-c3ccc(F)cc3)ccc1N[C@@H]2CO	-6	105*	4	?	82	-9	23
CN1[C@@H]2c3ccc(-c4ccccc4)c(=O)n3C[C@H]1[C@H](CO)[C@H]2C(=O)NCCc1ccccc1	-1	64	19	nt	nt	nt	nt
COCCNC(=O)[C@@H]1[C@@H](CO)[C@@H]2Cn3c(ccc(-c4ccccc4F)c3=O)[C@@H]2N1C(=O)C1CCC1	10	nt	43	nt	nt	nt	nt
C[C@@H]1CN([C@@H](C)CO)C(=O)c2cccc(NC(=O)c3nc4ccccc4s3)c2O[C@@H]1CN(C)S(=O)(=O)c1cccs1	-2	68	-15	nt	nt	nt	nt
C[C@H](CO)N1C[C@H](C)[C@@H](CN(C)C(=O)c2cnccn2)Oc2ncc(C#CCC3CCCC3)cc2C1=O	0	16	-44	nt	nt	nt	nt
C[C@@H]1CCCCO[C@@H](CN(C)S(=O)(=O)c2ccc(Cl)cc2)[C@@H](C)CN([C@H](C)CO)C(=O)c2cc(NS(=O)(=O)c3ccc(F)cc3)ccc2O1	4	68	-38	nt	nt	nt	nt
CO[C@@H]1CN(C)C(=O)c2ccc(NC(=O)c3ccccc3)cc2OC[C@@H](C)N(C)C[C@H]1C	-3	nt	-10	nt	nt	nt	nt
COCC(=O)N1CCCCN2[C@@H](CO)[C@@H](c3ccc(-c4ccc(OC)cc4)cc3)[C@@H]2C1	-2	103*	17	83	77	-6	-4
COc1ccc(NC(=O)Nc2ccc3c(c2)C(=O)N([C@H](C)CO)C[C@@H](C)[C@H](CN(C)C(=O)Nc2ccc4c(c2)OCO4)OCCCC[C@@H](C)O3)cc1	5	117*	-42	111*	64	9	17
CC(C)CC#Cc1ccc2c(c1)O[C@H](CN(C)Cc1ccc(F)cc1)[C@H](C)CN([C@@H](C)CO)S2(=O)=O	12	84	-59	nt	nt	nt	nt
COc1ccc(S(=O)(=O)N(C)C[C@H]2Oc3ccc(NC(=O)Cn4cnnn4)cc3C(=O)N([C@H](C)CO)C[C@H]2C)cc1	-1	50	-8	nt	nt	nt	nt
C[C@@H]1CN([C@H](C)CO)C(=O)c2cc(NC(=O)Nc3cccc4ccccc34)ccc2O[C@@H](C)CCCCO[C@@H]1CN(C)Cc1ccc2c(c1)OCO2	nt	?	-89*	98*	109*	31	38*
C[C@H]1CN([C@@H](C)CO)S(=O)(=O)c2ccc(-c3ccc(F)cc3)cc2O[C@@H]1CN(C)C(=O)C1CCCCC1	14	99*	-15	95*	69	10	53*
SMILES	C diff HTS	T cruzi growth-1	Pf Dd2 growth	T cruzi growth-2	T cruzi growth-3	3T3 cytotox	NIH3T3 tox 2
COc1cccc(CNC(=O)C[C@@H]2CC[C@@H]3[C@@H](COc4ccc(NS(=O)(=O)c5ccccc5F)cc4C(=O)N3C)O2)c1	-17	-35	27	nt	nt	nt	nt
C/C=C/c1ccc([C@H]2[C@@H](C#N)N(c3nc(CC)cs3)[C@@H]2CO)cc1	2	?	-47	101*	23	1	6
C[C@H]1CCCCO[C@@H](CN(C)Cc2ccc(C(F)(F)F)cc2)[C@@H](C)CN([C@@H](C)CO)C(=O)c2cc(NC(=O)c3ccccc3)ccc2O1	13	63	-59	nt	nt	nt	nt
O=C1CN(S(=O)(=O)Cc2ccccc2)C[C@H]2[C@@H](c3ccc(C#CCC4CCCC4)cc3)[C@@H](CO)N12	-11	nt	-47	nt	nt	nt	nt
O=C(CC1CC1)N1CC[C@@H]2[C@H]1c1cc(-c3ccc(F)cc3)ccc1N[C@@H]2CO	-3	103*	6	102*	101*	-8	82*
CCCC(=O)Nc1ccc2c(c1)C(=O)N(C)[C@H]1CC[C@H](CC(=O)NCC(F)(F)F)O[C@@H]1CO2	2	-29	14	nt	nt	nt	nt

Assay outcomes from PubChem.
